Data: PubChem BioAssay (Tox21)
Records with an inconclusive call do not appear. A number with no mark means an inactive call. Calls follow the shape of the dose curve; as a rule, active = well fitted cell-killing curve with a large enough effect in the repeat runs (not every such curve was filed as active); inconclusive = weak or mixed curves, or effect the other way; inactive = no such curve, though single readings can be large or run the other way.

Test: qHTS assay to identify small molecule antagonists of the estrogen related receptor signaling pathway with the pleiotropic PPARgamma coactivator (PGC) from Tox21 10K library - cell viability counter screen (AID 1224840); also: nearly all actives have a fitted effect of over 40% in size
Settings: PGC/ERR reporter cells viability, CellTiter-Fluor, 17.5 h; series mostly up to 92.4 µM; viability change, negative = cytotoxic: at the top concentration
Summary of the method: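 Readout: fluorescence intensity from CellTiter-Fluor after 30 min at 37 C/5% CO2. Preceded by 17.5 h treatment of PGC/ERR cells with DMSO-dissolved compounds, added 6 h post-seeding.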
% is scaled to controls: 0 for no effect and ±100 for the full control effect.

Compound	viability change, negative = cytotoxic
CN(CCOc1ccc(NS(C)(=O)=O)cc1)CCc1ccc(NS(C)(=O)=O)cc1	2.3% [at 42.5 µM]
CCCCCCOC(=O)CC	6.79%
O=S(=O)(O)CCN1CCN(CCO)CC1	0.209%
Cc1cc(C(C)(C)C)c(O)c(C)c1CC1=NCCN1	2.84% [at 42.5 µM]
CC(C)(C)c1n[nH]c(=S)n(N)c1=O	0.68%
CCC(C)NC(N)=O (stereo not drawn)	3.23%
Oc1cn2c(n1)Nc1ccc(Cl)c(Cl)c1C2	5.01% [at 19 µM]
Cc1nc2n(c(=O)c1CCN1CCC(c3noc4cc(F)ccc34)CC1)CCC[C@H]2O	11.2% [at 19 µM]
NS(=O)(=O)c1ccc(NC(=O)CCC(=O)O)cc1	1.33% [at 42.5 µM]
C=C(C)C(=O)OCC(C)(C)COC(=O)C(=C)C	10.1%
CCCCCCCCSCC	8.53%
C=C(C)C1CCC(C)(O)CC1 (stereo not drawn)	12.5%
On1nnc2ccccc21	1.96%
NC(CO)C(=O)NNCc1ccc(O)c(O)c1O (stereo not drawn)	6.4% [at 42.5 µM]
O=C(CCNNC(=O)c1ccncc1)NCc1ccccc1	5.58% [at 42.5 µM]
CC(C)NCC(O)COc1cccc2[nH]ccc12 (stereo not drawn)	-9.51% [at 42.5 µM]
N[C@@H](COP(=O)(O)O)C(=O)O	2.06% [at 19 µM]
O=C1CC(c2ccc(Cl)cc2)CC(=O)N1	0.918% [at 42.5 µM]
CCOc1cc(NC(C)=O)ccc1C(=O)OC	3.91% [at 42.5 µM]

Compound	viability change, negative = cytotoxic
CCOC(=O)c1ncn2c1CN(C)C(=O)c1cc(F)ccc1-2	1.02% [at 42.5 µM]
CC(C)N(c1ccccc1)C(C)C	0.36%
CC(C)(C)c1nnc(NS(=O)(=O)c2ccc(N)cc2)s1	-0.656% [at 42.5 µM]
C=CCCCCCCCCCCCC	-10.6%
CCCN1C[C@H](CSC)C[C@@H]2c3cccc4[nH]cc(c34)C[C@H]21	9.22% [at 42.5 µM]
CC(C)NCC(O)COc1ccc(COCCOC(C)C)cc1 (stereo not drawn)	9.51% [at 42.5 µM]
COCCOCCOCCOCCOCCO	3.81%
N#Cc1ccc(C(=O)O)cc1	1.99%
Cc1ccccc1C(=O)Nc1ccc(C(=O)N2CCCC(N(C)C)c3ccccc32)cc1 (stereo not drawn)	-5.09% [at 42.5 µM]
COCCOC(=O)C1=C(C)NC(C)=C(C(=O)OC(C)C)C1c1cccc([N+](=O)[O-])c1 (stereo not drawn)	-19.1% [at 42.5 µM]
CN1CCN(CC(=O)N2c3ccccc3C(=O)Nc3cccnc32)CC1	8.41% [at 8.39 µM]
CCCCCCCCOS(=O)(=O)O	18.8%
CC(=O)NCc1c(I)c(NC(C)=O)c(I)c(C(=O)O)c1I	15.9% [at 42.5 µM]
CC(C)C[C@H](NC(=O)CNC(=O)[C@H](Cc1ccc(O)cc1)NC(=O)[C@H](CO)NC(=O)[C@H](Cc1c[nH]c2ccccc12)NC(=O)[C@H](Cc1cnc[nH]1)NC(=O)[C@@H]1CCC(=O)N1)C(=O)N[C@@H](CCCN=C(N)N)C(=O)N1CCC[C@H]1C(=O)NCC(N)=O (stereo in doubt)	1.18% [at 42.5 µM]
COc1cc(C(=S)N2CCOCC2)cc(OC)c1OC	2.58% [at 42.5 µM]
COc1ccc(C2CNC(=O)C2)cc1OC1CCCC1 (stereo not drawn)	6.7% [at 42.5 µM]
CC(C)(C)NC(N)=O	5.93%
Cc1ccc(C=O)cc1C	9.85%
CN1C(C)(C)CCCC1(C)C	9.48% [at 42.5 µM]
